Source: PubChem BioAssay
Shown are actives, neighbours in structure and some others; about 12% of the full set was active somewhere.
USP17 block: human USP17-like deubiquitinase inhibition | 47,000 tested, 6.5% active | A8MUK1 | purified USP17, Ub-rhodamine cleavage fluorescence, 3 h | inhibition, % at 50 µM
USP8 inh: inhibitors of human USP8 deubiquitinase; P40818; purified USP8, Ub-rhodamine cleavage fluorescence, 30 min; inhibition, % at 20 µM; 47,000 tested, 4.2% active; AID 1645853
USP10 block: inhibitors of human USP10 deubiquitinase. inhibition, % at 20 µM. Q14694. 47,000 tested, 1.1% active. purified USP10, Ub-rhodamine fluorescence, 60 min
USP7 inh: blocks human USP7 ubiquitin-rhodamine cleavage; Q93009; inhibition, % at 20 µM; AID 1645854; 47,000 tested, 0.3% active; purified USP7, Ub-rhodamine cleavage fluorescence
USP30 inh: inhibitors of human USP30 deubiquitinase; AID 1645860; inhibition, % at 25 µM; 47,000 tested, 5.3% active; purified USP30, Ub-rhodamine cleavage fluorescence; Q70CQ3
UCHL1 inh: human UCHL1 deubiquitinase inhibition. P09936. purified UCHL1, Ub-rhodamine cleavage fluorescence. inhibition, % at 20 µM. 47,000 tested, 0.2% active
Target sequence (P09936 whole entry, looked up): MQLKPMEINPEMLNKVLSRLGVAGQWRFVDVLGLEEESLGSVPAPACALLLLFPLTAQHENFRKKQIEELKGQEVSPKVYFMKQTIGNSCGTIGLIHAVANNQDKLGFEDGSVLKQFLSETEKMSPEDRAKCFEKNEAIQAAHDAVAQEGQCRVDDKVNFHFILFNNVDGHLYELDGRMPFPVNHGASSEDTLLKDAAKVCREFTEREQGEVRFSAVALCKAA
* hit, by the source's call; nt = no result shown. Rule as the data show it: active = inhibition above about 30%; inactive = the rest.

SMILES	USP17 block	USP8 inh	USP10 block	USP7 inh	USP30 inh	UCHL1 inh
Cc1ccccc1NC(=O)CCN1C(=O)c2cccnc2Sc2ccccc21	11.7	1.0	1.4	3.2	37.6*	2.7
Cc1ccc(Cn2c(=O)n(CCC(=O)NCCc3ccccc3)c(=O)c3ccccc32)cc1	46.4*	33.8*	15.3	9.9	63.1*	2.9
COc1cc2cc(Oc3ccc4ccc(=O)oc4c3)c(=O)oc2cc1O	-4.3	1.7	1.4	2.0	34.2*	0.9
N#Cc1cccc(NC(=O)Nc2cccn(Cc3ccc(F)cc3)c2=O)c1	74.1*	90.8*	19.7	-1.4	37.9*	7.5
Cc1nc2cc(C(=O)NCCC3=CCCCC3)ccc2n1-c1cccc(F)c1	7.8	6.0	0.5	5.8	73.4*	6.1
CCOc1ncccc1C(=O)N1CCN(c2ccc(CN3CCC(N(C)C)CC3)cn2)CC1	-19.9	0.9	-2.1	-0.1	-34.0	-0.7
c1ccc(-n2cc(-c3noc(-c4cccnc4)n3)nn2)cc1	19.6	19.9	0.3	-0.3	27.9	1.1
NS(=O)(=O)c1ccc(CCNC(=O)Cc2cc(-c3ccc(F)cc3F)on2)cc1	8.4	40.4*	-3.6	-2.1	-8.4	-2.3
COc1ccc(-n2c(Cc3cccn3C)nnc2SCC(=O)Nc2ccc(OC)c(OC)c2)cc1	7.2	7.4	-0.7	-1.3	-35.2	-1.2
O=C(NC1CC1)c1nc(-c2cn(-c3ccc(F)cc3)nn2)no1	1.7	3.5	0.9	-0.1	-4.4	-2.1
Cc1nc2c(-c3ccccc3)cnn2c(NCCc2ccccc2)c1C	17.3	18.4	9.5	-9.1	19.3	5.8
Cc1ccc(CNC(=O)c2cnn(-c3ccc([N+](=O)[O-])cc3)c2C2CCNCC2)cc1	-27.7	-178.9	-0.1	6.2	44.4*	2.2
CSc1cccc(NC(=O)CCc2nc3cccnc3n2Cc2ccccc2)c1	48.1*	-16.0	-2.4	-8.5	-43.9	-2.6
O=C1NC[C@@H](CCC(=O)N2CCCC2)N2C[C@@H](NCc3ccccc3)C[C@@H]12	-17.7	0.0	-1.8	30.1*	-35.0	-1.7
N#Cc1cccc(Cn2cc(S(=O)(=O)N3CCCCC3)ccc2=O)c1	10.3	19.8	-0.3	-2.4	29.4	3.3
O=C(CC(C(=O)Nc1ccc2c(c1)OCO2)C(=O)c1ccccc1)Nc1ccc(Cl)cc1F (centres undefined)	34.2*	22.4	13.9	6.4	58.9*	2.8
Cc1ccccc1NC(=O)c1nnc2c(-c3ccc(F)cc3)c(C)nn2c1C	-6.6	1.7	0.1	-2.2	3.0	-3.6
CC(c1ccncc1)n1nccc1NC(=O)c1cccnc1N1CCCC1 (centres undefined)	-34.8	-199.0	-4.0	-8.5	-41.3	-11.3
O=S(=O)(c1cccc(Cl)c1F)N1CCC2(CC1)CC2c1nc(-c2cccnc2)no1 (centres undefined)	-23.5	-10.2	2.5	5.5	16.9	6.8
Cc1cc(NC(=O)Cc2nc(C)c(C(=O)NC3CC3)s2)ccc1F	nt	-19.1	-9.6	-13.6	-162.0	-12.0
COc1cc(C)c(NC(=O)c2cc(-c3ccccc3)c(N3CCOCC3)s2)cc1OC	59.0*	-8.7	9.2	1.2	-9.8	0.5
CC(=O)N1CCCSc2ccc(S(=O)(=O)NCCC3=CCCCC3)cc21	-4.2	-1.5	0.1	-7.5	-11.3	1.5
Cc1cc(-c2cnc(NC3CC3)nc2C2CCN(C(=O)c3ccccn3)CC2)on1	9.3	6.3	2.2	3.0	20.3	2.1
CC(=O)Nc1ccc(S(=O)(=O)NCCn2c(C)cc3ccccc32)cc1	34.4*	-62.1	-3.8	-25.0	-162.2	-22.7
CCn1cc2c(n1)c(=O)n(Cc1ccc(C)cc1)c(=O)n2CC(=O)Nc1ccc(F)cc1	80.6*	25.7	29.2	19.1	26.0	3.0
Cc1ccc(S(=O)(=O)N(C)c2c(C)ccc(S(=O)(=O)N3CCCCC3)c2C)cc1	6.2	-14.1	10.8	12.8	30.1*	9.4
COc1cccc(NC(=O)CC2Sc3ccccc3NC2=O)c1 (centres undefined)	31.8*	18.0	5.5	0.8	38.6*	0.3
COCCCNC(=O)c1ccc(Cn2c(=O)c3ccccc3n(CC(=O)Nc3ccc(OC)cc3)c2=O)cc1	66.5*	6.5	6.3	2.1	5.7	6.6
COCC(=O)N1C2CCC3(CC2)OC(=O)N(C)CC13 (centres undefined)	-4.4	0.4	-0.4	0.1	-11.9	0.0
